Shown are actives, neighbours in structure and some others; about 1.6% of the full set was active somewhere.
KCNQ2 pot – potentiators of rat KCNQ2 potassium channel. O88943. AID 2239. CHO-K1 KCNQ2, FluxOR thallium flux fluorescence; active compounds read high. 310,000 tested, 0.54% active. B-score at 10 µM;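 active = fluorescence ratio B-score at least 3 SD of library B-scores, with initial fluorescence B-score within 3 of them, cut at about 5.3 in these data; same plate scores as AID 2156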;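 note: B-score of peak minus minimum over baseline fluorescence ratio after K+ and Tl+ stimulus; positive B-score means potentiation of KCNQ2 with more thallium influx and brighter signal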
Target sequence (O88943 whole entry, looked up): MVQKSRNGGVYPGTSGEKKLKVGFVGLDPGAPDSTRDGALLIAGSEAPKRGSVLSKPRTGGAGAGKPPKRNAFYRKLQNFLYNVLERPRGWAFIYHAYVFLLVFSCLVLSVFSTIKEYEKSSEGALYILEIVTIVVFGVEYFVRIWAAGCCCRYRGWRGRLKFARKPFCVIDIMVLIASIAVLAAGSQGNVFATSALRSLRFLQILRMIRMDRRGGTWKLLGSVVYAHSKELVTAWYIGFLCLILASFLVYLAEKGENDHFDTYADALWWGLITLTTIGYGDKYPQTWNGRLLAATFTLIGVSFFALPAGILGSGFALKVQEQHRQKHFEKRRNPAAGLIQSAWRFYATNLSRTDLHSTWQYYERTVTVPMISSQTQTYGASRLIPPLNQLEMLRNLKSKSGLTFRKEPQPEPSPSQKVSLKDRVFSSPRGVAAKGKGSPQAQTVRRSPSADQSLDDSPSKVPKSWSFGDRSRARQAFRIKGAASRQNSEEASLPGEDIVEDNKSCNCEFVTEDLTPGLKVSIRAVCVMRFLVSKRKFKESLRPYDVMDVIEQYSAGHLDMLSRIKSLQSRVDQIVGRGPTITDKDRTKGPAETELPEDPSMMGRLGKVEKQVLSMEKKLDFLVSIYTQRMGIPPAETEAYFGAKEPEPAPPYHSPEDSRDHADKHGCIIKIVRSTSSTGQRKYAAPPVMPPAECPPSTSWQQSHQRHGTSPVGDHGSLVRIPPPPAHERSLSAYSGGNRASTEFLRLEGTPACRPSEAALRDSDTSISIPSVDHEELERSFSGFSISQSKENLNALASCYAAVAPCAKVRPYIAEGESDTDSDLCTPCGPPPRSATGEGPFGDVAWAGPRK
KCNQ2 inh – KCNQ2 (rat) channel inhibition | 310,000 tested, 1.1% active | B-score at 10 µM | O88943 | CHO-K1 KCNQ2, FluxOR thallium flux, 20 min; active compounds read low | AID 2156;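 active = fluorescence ratio B-score at most minus 3 library SDs, with starting brightness B-score within 2 library SDs, cut at about -5.5 in these data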
The depositor's hits bear a star.

`CCOc1ccc(-c2cc(C)[n+](CCc3ccc(OC)c(OC)c3)c(-c3ccc(OCC)cc3)c2)cc1` gave KCNQ2 pot -5.78 and KCNQ2 inh -5.78*.
For OC1/C(=C/c2ccccc2F)N2CCC1CC2 (stereo unspecified) the results were KCNQ2 pot 0.91 and KCNQ2 inh inactive.
For CON(C)C(=O)Nc1ccc(Cl)cc1 the results were KCNQ2 inh inactive.
`CCC(=NCCCn1ccnc1)c1c(O)n(-c2ccc(OC)cc2)c(=O)[nH]c1=O` gave KCNQ2 inh inactive.
For CCCN1CCC(NC2CCC(O)CC2)CC1 (stereo unspecified) the results were KCNQ2 inh inactive.
CN1CCN(C(=O)COc2ccc(-c3nc4ccccc4s3)cc2)CC1 was read as KCNQ2 pot 0.31 and KCNQ2 inh inactive.
Screening COC(=O)OCC12CCC(O1)C1(C)C(=O)OCC21 (stereo unspecified) returned KCNQ2 pot 1.62 and KCNQ2 inh inactive.
CCOC(=O)c1c(/N=C/C2C(=O)NC(=O)NC2=O)sc2c1CCC2 was read as KCNQ2 pot 0.38 and KCNQ2 inh inactive.
For CN(CC(=O)Nc1ccccc1-c1ccccc1)C1CCCCC1 the results were KCNQ2 pot -6.38 and KCNQ2 inh -6.38*.
`CC1CN(C(=O)CCC(=O)N2CCC3(CC2)OCCO3)c2cc(Cl)ccc2O1` (stereo unspecified) gave KCNQ2 pot 1.06 and KCNQ2 inh inactive.
`COC(=O)c1ccc(CN2CCSC2=N)cc1` gave KCNQ2 inh inactive.
For COc1ccc(-n2c(/C=C/c3ccc4c(c3)OCO4)nc3ccccc3c2=O)cc1 the results were KCNQ2 inh inactive.
Screening O=C1NC(=O)[C@]2(Cc3ccccc3N3CCN(c4ccccc4)CC32)C(=O)N1Cc1ccccc1 (stereo partly specified) returned KCNQ2 pot -5.7 and KCNQ2 inh -5.7*.
Screening O=C1NC(=O)[C@]2(Cc3ccccc3N3CCN(c4ccccc4)CC32)C(=O)N1c1ccccc1 (stereo partly specified) returned KCNQ2 pot -6.06 and KCNQ2 inh -6.06*.
For CN1CCCN(C(=O)COc2ccccc2Br)CC1 the results were KCNQ2 pot 1.76 and KCNQ2 inh inactive.
For NS(=O)(=O)OC(CCc1ccccc1)C(Cl)(Cl)Cl (stereo unspecified) the results were KCNQ2 pot 1.94 and KCNQ2 inh inactive.
Screening CCCCn1c(O)c(C(C)=Nc2ccc(C(=O)O)cc2)c(=O)[nH]c1=O returned KCNQ2 pot 5.62* and KCNQ2 inh inactive.
CCCCCn1c(=O)c(C(=O)NCCc2ccccc2)c(O)c2ccccc21 was read as KCNQ2 inh inactive.
For COc1ccc(-c2cc(-c3ccccc3)[n+](C)c(-c3ccccc3)c2)cc1 the results were KCNQ2 inh inactive.
O=C(Nc1ccc(F)cc1)OC1CN2CCC1CC2 (stereo unspecified) was read as KCNQ2 pot 1.37 and KCNQ2 inh inactive.
For CCc1cc(=O)oc2cc(OCC(=O)N3C[C@H]4C[C@@H](C3)c3cccc(=O)n3C4)ccc12 the results were KCNQ2 inh inactive.
Cc1nc2ccccc2c(=O)n1-c1ccc(Br)cn1 was read as KCNQ2 inh inactive.
Screening O=c1[nH]c(=S)n(C2CC2)c(O)c1C=NCCc1ccccc1 returned KCNQ2 inh inactive.
`CC(C)(C#CC(=O)O)OOC(c1ccccc1)(c1ccccc1)c1ccccc1` gave KCNQ2 pot -11 and KCNQ2 inh -11*.
Screening Cc1ccc(C)c(NP(=O)(Oc2ccccc2)Oc2ccccc2)c1 returned KCNQ2 pot 0.73 and KCNQ2 inh inactive.
Screening O=P(Nc1ccccc1)(Nc1ccccc1)Oc1ccccc1 returned KCNQ2 inh inactive.
For CCCc1nc2ccc(Br)cc2c(=O)n1-c1ccc([N+](=O)[O-])c(C(F)(F)F)c1 the results were KCNQ2 pot -6.04 and KCNQ2 inh -6.04*.
Screening Cc1ccc(-n2c(/C=C/c3ccc4c(c3)OCO4)nc3ccccc3c2=O)cc1 returned KCNQ2 pot -5.65 and KCNQ2 inh -5.65*.
For FC(F)(F)c1cccc(C2NCc3ccccc3-n3cccc32)c1 (stereo unspecified) the results were KCNQ2 inh inactive.
Screening CCOC(=O)c1c(NC(=O)C(c2ccccc2)c2ccccc2)sc2c1C1CCN2CC1 returned KCNQ2 pot -7.24 and KCNQ2 inh -7.24*.
`O=C(NC1CCCCC1)Oc1cc2oc(=O)sc2cc1Cl` gave KCNQ2 pot 0.27 and KCNQ2 inh inactive.
`COc1ccccc1N1CCN(Cc2ccc(SC)cc2)CC1` gave KCNQ2 pot 0.84 and KCNQ2 inh inactive.
`Cn1c(O)c(/C=C/C=Nc2ccccc2)c(=O)n(C)c1=S` gave KCNQ2 inh inactive.
For C=C(CO)CC1CC(O)[C@]2(C)OC3CC4OC5C[C@]6(C)O[C@]7(C)CCC8OC9C[C@]%10(C)OC%11C(C)=CC(=O)OC%11CC%10OC9C[C@@H](C)C8OC7CC6O[C@]5(C)C/C=C\C4OC3CC2O1 (stereo partly specified) the results were KCNQ2 pot 0.1 and KCNQ2 inh inactive.
Screening CN(C)CP(=O)(O)CN(C)C=O returned KCNQ2 inh inactive.
C=C(C=O)CC1CC(O)[C@]2(C)OC3CC4OC5C[C@]6(C)O[C@]7(C)CCC8OC9C[C@]%10(C)OC%11C(C)=CC(=O)OC%11CC%10OC9C[C@@H](C)C8OC7CC6O[C@]5(C)CC5OC5C4OC3CC2O1 (stereo partly specified) was read as KCNQ2 pot -5.57 and KCNQ2 inh -5.57*.
`Cc1ccc(-n2nc(C)c3c2NC(=O)CSC3c2ccc3c(c2)OCO3)cc1` (stereo unspecified) gave KCNQ2 pot -5.63 and KCNQ2 inh -5.63*.
`CC[n+]1c(/C=C/C=C/c2ccc(N(C)C)cc2)sc2ccccc21` gave KCNQ2 pot -7.89 and KCNQ2 inh -7.89*.
`CN1CCCN(C(=O)COc2ccc(F)cc2Cl)CC1` gave KCNQ2 pot 0.37 and KCNQ2 inh inactive.
Screening C[C@H](NC(=O)N1C[C@H]2C[C@@H](C1)c1cccc(=O)n1C2)C(=O)Nc1ccc(F)c(F)c1 returned KCNQ2 pot 1.02 and KCNQ2 inh inactive.
`C[C@]12CC[C@H]3[C@@H](CCC4=CC(=O)CC[C@@]43O)[C@@H]1CCC2=O` gave KCNQ2 inh inactive.
`Cc1cc(C)c2c(ccc3cccc[n+]32)c1` gave KCNQ2 pot 0.05 and KCNQ2 inh inactive.
Cc1cccc(OP(=O)(Oc2ccccc2)OC(c2ccccc2)C(F)(F)F)c1 (stereo unspecified) was read as KCNQ2 pot -6.49 and KCNQ2 inh -6.49*.
Screening c1ccc(-c2ccc(-c3n(-c4ccccn4)c4ccccc4[n+]3-c3ccccn3)cc2)cc1 returned KCNQ2 pot -7.71 and KCNQ2 inh -7.71*.
`OC(CNCCc1c[nH]c2ccccc12)c1ccccc1` (stereo unspecified) gave KCNQ2 pot 0.48 and KCNQ2 inh inactive.
For CC1=C(C/C(C)=C/c2ccccc2)/C(=C/CO)[C@H](O)[C@](C)(O)C12CC2 the results were KCNQ2 inh inactive.
`O=C1NC(=O)N(c2ccccc2)C(=O)/C1=C/c1coc2ccc(O)cc2c1=O` gave KCNQ2 pot -7.09 and KCNQ2 inh -7.09*.
Cc1ccc(C(c2nnnn2Cc2ccccc2)N2CC=C(c3ccc(F)cc3)CC2)cc1 (stereo unspecified) was read as KCNQ2 pot -5.72 and KCNQ2 inh -5.72*.
